Only some compounds are listed: those with a hit (about 2.7% of all), similar ones and a draw of the others.
IDE cell activ: human IDE activators in live cells, primary screen, fluorescence polarization, HEK cells, FAbeta-B substrate | 0.073% of 340,000 active | activation, % at 5.96 µM | AID 493087, 2011 | FAbeta-B cleavage; 0% vehicle, 100% cell-free pure enzyme wells;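 active means activation above the mean of all tested compounds plus 3 SD, set per screening campaign, cut at about 17% in these data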
IDE cell inh: human IDE inhibitors in live cells, primary screen, fluorescence polarization, HEK cells, FAbetaB substrate; inhibition, % at 5.59 µM; 0.41% of 320,000 active; AID 434962, 2010; FAbetaB cleavage; Insulin-degrading enzyme (Homo sapiens), P14735;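 active means percent inhibition above the average of all tested compounds plus 3 SD, set per screening campaign, cut at about 16% in these data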;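 further: IDE supplied by intact live HEK cells; FP after avidin binding of uncleaved biotin substrate so inhibition keeps polarization high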
CHT block: inhibitors of human choline transporter CHT. High affinity choline transporter 1 (Homo sapiens), Q9GZV3. AID 488975, 2010. CHT-expressing cells, membrane potential dye, choline response; hits give low values. 0.86% of 310,000 active. B-score at 10 µM;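 active means B-score over 3 SD under the library average, and starting fluorescence ratio not unusually high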;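 further: choline stimulus applied at its EC90 after an EC20 pre-addition; B-score computed on integrated fluorescence ratio after choline addition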
Target sequence (Q9GZV3 whole entry, looked up): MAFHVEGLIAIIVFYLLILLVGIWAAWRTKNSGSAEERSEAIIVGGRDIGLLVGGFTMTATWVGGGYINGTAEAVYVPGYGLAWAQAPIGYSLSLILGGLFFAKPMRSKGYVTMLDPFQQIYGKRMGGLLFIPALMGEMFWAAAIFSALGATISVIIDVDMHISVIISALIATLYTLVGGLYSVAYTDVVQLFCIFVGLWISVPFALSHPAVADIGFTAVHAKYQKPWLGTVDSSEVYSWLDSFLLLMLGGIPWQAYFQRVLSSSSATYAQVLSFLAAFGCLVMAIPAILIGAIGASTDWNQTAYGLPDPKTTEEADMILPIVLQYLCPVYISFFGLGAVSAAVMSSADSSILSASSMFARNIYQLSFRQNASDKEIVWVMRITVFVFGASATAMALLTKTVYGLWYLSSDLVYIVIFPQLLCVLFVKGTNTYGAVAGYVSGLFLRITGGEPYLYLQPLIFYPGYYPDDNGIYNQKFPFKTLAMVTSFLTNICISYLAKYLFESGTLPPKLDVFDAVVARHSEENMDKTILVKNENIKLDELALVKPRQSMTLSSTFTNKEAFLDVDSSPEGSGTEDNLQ
TMEM16A act: TMEM16A chloride channel activators or potentiators, primary screen, cell-based, HTS. Anoctamin-1 (Mus musculus), Q8BHY3. HEK293 TMEM16A/YFP-H148Q/I152L, iodide quench fluorescence; hits give low values. B-score at 10 µM. 0.3% of 340,000 active. AID 623877, 2012;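 active means fluorescence-ratio B-score plate-corrected deviation score at least 3 library SD below zero, with starting fluorescence score within 5 deviations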;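 further: channel opened by trigger with iodide after compound preincubation; score built on the fluorescence ratio of max minus min over baseline; more negative score means more quench and so TMEM16A activation or potentiation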
ANO1 block: TMEM16A chloride channel inhibitors, primary screen, cell-based, HTS | Anoctamin-1 (Mus musculus), Q8BHY3 | HEK293 TMEM16A/YFP iodide influx fluorescence, ionomycin | normalized B-score (activity score, 25-100; higher = stronger inhibition) at 10 µM | 1.2% of 310,000 active | AID 588511, 2011;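 active means ratio plate-corrected score three or more library SD toward inhibition, starting fluorescence score within five deviations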;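 further: score derived from kinetic fluorescence span divided by baseline fluorescence per well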
CHT allo act: CHT positive allosteric modulators, primary screen, cell-based, membrane potential dye, choline EC20. High affinity choline transporter 1 (Homo sapiens), Q9GZV3. CHT-expressing cells; hits give high values; LV-AA mutant CHT in HEK293 cells. B-score at 10 µM. 0.49% of 310,000 active;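 active means initial fluorescence not abnormally high and integrated response B-score, plate-corrected, over 3 SD above library mean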
Hits are given with their value; n = inactive; x = no result given.

SMILES	IDE cell activ	IDE cell inh	CHT block	TMEM16A act	ANO1 block	CHT allo act
C=C1C[C@H]2[C@@H]3C=C(C)C4=CC(=O)CC[C@]4(C)[C@H]3CC[C@]2(C)[C@@]1(OC(C)=O)C(C)=O	n	n	n	n	100	n
C=CCN(C(=O)Cn1nnc2ccccc21)C(C(=O)NCCOC)c1ccc(OC)cc1OC (configuration not stated)	n	n	n	-6	n	n
COc1ccc(CCN(C)C(=O)COc2ccc(C(=O)c3ccccc3)cc2)cc1OC	n	n	n	n	n	n
COc1ccc(-c2c[n+]3c(n2-c2ccccc2)SCC3)cc1	n	n	n	n	n	n
Cc1ccc(S(=O)(=O)NC2CC2)cc1[N+](=O)[O-]	n	n	n	n	n	n
CC1C2(C)OC(=N)C(C#N)(C(C)O2)C1(C#N)C#N (configuration not stated)	n	n	n	-6.27	n	n
O=C(OCc1ccc(O)cc1)c1c(-c2ccsc2)oc2ccc(N3CCOCC3)cc12	n	n	n	n	n	n
Cc1csc(=O)n1CC(=O)OCC(=O)NNC(=O)c1ccc(Cl)cc1	n	n	x	n	x	x
CCCCn1c(=O)nc2n(-c3ccccc3C)c3ccccc3cc-2c1=O	n	n	n	n	25	n
O=C(Cn1nnnc1CN1CCOCC1)N1CCC(c2cccc(Cl)c2)C1 (configuration not stated)	n	n	n	n	n	n
O=C1[C@H](Cc2ccccc2)NCC=CC[C@H](c2ccc(Cl)cc2)N1Cc1ccccc1	n	x	x	n	x	x
Cc1ccc2c(c1)N(C)/C(=C/c1cccc[n+]1CCO)S2	n	n	n	n	n	n
O=C(N/N=C/c1nn(-c2ccccc2)cc1-c1ccc(Cl)cc1)c1ccncc1	x	n	n	x	25	n
CCCc1cc(C(=O)Nc2ccccc2SC)no1	n	n	n	n	n	n
CN(Cc1cccc(-n2cccn2)c1)C(=O)CCc1nnc(C2CCCCC2)o1	n	n	n	-6.37	n	n
COc1ccc(C(=O)Oc2cccc(Nc3ncnc4ccccc34)c2)cc1OC	n	n	n	n	n	n
CSCCC(NC(=O)c1ccccc1)C(=O)NCCCn1nc(C)cc1C (configuration not stated)	n	n	x	n	x	x
CCOC(=O)C1CCCN(c2c(NCCC(C)C)c(=O)c2=O)C1 (configuration not stated)	n	n	n	n	n	n
O=C(NCCc1ccccc1)N1c2ccccc2Sc2ccccc21	n	n	n	n	100	n
O=C1/C(=C\c2ccc(O)cc2)SC(=S)N1c1cccnc1	n	88	n	n	n	n
O=C(NCCc1ccc(Cl)cc1)c1ccc(CNc2c(N3CCOCC3)c(=O)c2=O)cc1	n	n	n	-6.64	n	n
O=C(c1ccc(C(F)(F)F)cc1)N1CCC(=O)N(C(COCc2ccc(C(F)(F)F)cc2)Cc2ccccc2)CC1 (configuration not stated)	n	n	n	n	n	n
Cc1ccccc1OCc1nnc(SCC(=O)Nc2ccc3nc(SCC(=O)NC(C)(C)C)sc3c2)n1C	n	n	n	n	100	n
COc1cc2c(cc1OC)CN(C(=O)COc1ccccc1[N+](=O)[O-])CC2	n	n	n	n	100	n
COc1cccc(NC(=O)CN(C)C(=O)c2cc3ccccc3cc2OC)c1	n	n	x	-34	x	x
SMILES	IDE cell activ	IDE cell inh	CHT block	TMEM16A act	ANO1 block	CHT allo act
COc1ccc(NC(=O)c2ccccc2SC)c(OC)c1	n	n	n	-5.79	n	n
Cc1onc(-c2ccccc2)c1C(=O)Nc1nc2c(s1)CCCC2	n	n	n	n	n	n
CCC(=Nc1ccccc1O)C1=C(O)CC(c2ccccc2)CC1=O (configuration not stated)	n	n	n	n	n	n
O=C(/C=C/c1cccc([N+](=O)[O-])c1)NCCSCc1cccc(Cl)c1	n	n	n	n	100	n
COc1ccc(NC(=O)c2cc(-c3ccncc3)nc3ccc(Br)cc23)cc1OC	n	n	n	n	100	n
CCn1c(=NC(=O)c2cccc(N3C(=O)CCC3=O)c2)sc2c(C)ccc(OC)c21	n	n	n	-8.66	n	n

Source: PubChem (several laboratories)
